Anthrax LF inh2 = blocks Bacillus anthracis lethal factor protease; AID 588501; multiplex microsphere protease cleavage assay, LF; inhibition, % at 10 µM; P15917; actives 0.12% (n = 360,000); note: plate controls were buffer without enzyme for full effect and enzyme alone for no effect
SSB-PriA inh = K. pneumoniae PriA-SSBct interaction inhibition; inhibition, % at 33 µM; AID 1272365; actives 0.6% (n = 430,000); AlphaScreen SSBct-PriA binding, biotinylated peptide; in the data active = inhibition mostly above about 37%, no sharp cut-off; inactive = mostly below about 20%;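 note: plate controls were negative control peptide for no effect and reference peptide for full effect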
BoNT-F LC inh = BoNT F light chain protease inhibition; Multiplex microsphere protease cleavage assay, flow cytometry; inhibition, % at 10 µM; actives 0.22% (n = 360,000); in the data active = inhibition above about 35%, passing the limit was not always enough; inconclusive = no clear call, values can overlap the other calls; note: plate controls were buffer without enzyme for full effect and enzyme alone for no effect
BoNT-A LC inh2 = blocks Botulinum neurotoxin A light chain protease; multiplex microsphere protease substrate cleavage, flow cytometry; inhibition, % at 10 µM; actives 0.17% (n = 360,000); AID 588499; note: plate controls were buffer without enzyme for full effect and enzyme alone for no effect
Bead autofluor = compound fluorescence in toxin protease inhibitor counterscreen; compound autofluorescence counterscreen, microsphere flow cytometry; hits give high values; fluorescence intensity (test concentration not listed); actives 3.1% (n = 360,000); AID 624483; in the data active = fluorescence intensity above about 16000; inconclusive = no clear call, values can overlap the other calls
* marks the source's active call; other numbers are inactive results; i = inactive; ? = inconclusive; · = no result shown. Sampled rows, rich in hits. Any-hit rate of the full collection: about 3.1%. Cut-off read from the data, not from the text of the source, unless noted: active = inhibition above about 30%; inconclusive = no clear call, values can overlap the other calls; inactive = below that.

SMILES	Anthrax LF inh2	SSB-PriA inh	BoNT-F LC inh	BoNT-A LC inh2	Bead autofluor
Cc1nc(N2CCCC2)c2nnn(Cc3ccccc3Cl)c2n1	0.2	-17.9	5.2	4.5	20754*
Cn1c(SCC(=O)N2CCN(c3cccc(Cl)c3)CC2)nnc1-c1ccncc1	0.4	-18.9	-1.5	-0.6	22921*
CCOC(=O)c1cnc(-n2nc(C)cc2C)nc1NC1CCCC1	19.4	2.4	?	0.6	3914
CCc1cc(C)cc(OCCNC(=O)c2ncn[nH]2)c1	5.5	-1.1	-3.2	0.7	7845
Cc1c(Cc2ccc3c(c2)OCO3)sc(NC(=O)c2cccc(N3C(=O)CCC3=O)c2)c1C(N)=O	·	-12.0	·	·	·
CCCN(CCC)CCNS(=O)(=O)c1ccc2c(c1)oc(=O)n2C	-1.6	-2.8	-1.0	?	22046*
Oc1c(Cl)cc(CN2CCCCC2)c2cccnc12	-15.1	·	-11.7	-1.6	3025
O=C(Oc1ccc(N(Cc2cccs2)C2=NS(=O)(=O)c3ccccc32)cc1)c1ccccc1F	-2.0	-18.9	-4.5	0.7	22943*
CC(=O)Cc1nsc(NC(=O)c2ccc(-c3ccc(Cl)cc3Cl)o2)n1	-5.7	-7.6	-0.8	0.1	20376*
CC(=O)Nc1cccc(NC(=O)CCn2cnc3cc(C)c(C)cc32)c1	-1.7	2.4	-1.9	-0.2	22641*
O=C(CSc1nnc2ccc(-c3ccc(Cl)cc3)nn12)N1CCN(c2ccccc2)CC1	·	4.0	·	·	·
CC(C)CS(=O)(=O)C1CN(C(=O)CSc2ncccn2)C1	·	-19.0	·	·	·
COC(=O)CNC(=O)c1c(-c2ccccc2Cl)noc1C	0.8	-7.8	-0.6	-0.3	2239
Fc1ccc(-[n+]2nc(Nc3ccccc3)sc2-c2c(Cl)cccc2Cl)cc1	-5.3	45.5*	-12.2	-0.5	3737
Cc1sc2nc(SCc3ccc(C(=O)O)cc3)n(Cc3ccco3)c(=O)c2c1C	-2.3	-6.7	-0.1	0.6	3308
CCCCOC(=O)c1ccc(NC(=O)c2ocnc2C)cc1	-0.1	-16.7	-4.4	?	24702*
COc1ccc(CNC(=O)CSc2nnc(-c3ccc(NC(C)=O)cc3)n2C)cc1	-6.6	-1.5	2.9	4.6	17726*
COc1cc(/C=C/C=C2/CC/C(=C/C=C/c3ccc(O)c(OC)c3)C2=O)ccc1O	34.3*	-4.8	-4.5	38.6*	3836
COc1ccc(Br)cc1-c1nc(C(N)=O)c2[nH]c(=O)n(-c3ccc(C(C)(C)C)cc3)c2n1	·	-16.0	·	·	·
Cn1c(=NN=Cc2ccc(Cl)c([N+](=O)[O-])c2)sc2ccccc21	·	-12.5	·	·	·
O=C1OC(c2cccs2)=N/C1=C\c1ccc(-c2cc(Cl)ccc2Cl)o1	·	29.0	·	·	·
COc1ccc(C2OC(=O)CC2C(=O)NC2CCCCCC2)cc1OC (stereo not given)	-1.7	-3.1	-6.6	-5.7	22084*
O=C(O)c1ccc(NS(=O)(=O)c2ccc(NC(=O)c3ccccc3Cl)cc2)cc1	-2.6	-9.6	-5.8	0.4	3422
Cc1ccc(-c2cc(=O)n(CC(=O)NCC3CCCO3)cn2)cc1 (stereo not given)	·	-14.0	·	·	·
COc1cc(C)c(S(=O)(=O)Nc2c(C)nc(N(C)C)nc2C)cc1C	·	-12.0	·	·	·
SMILES	Anthrax LF inh2	SSB-PriA inh	BoNT-F LC inh	BoNT-A LC inh2	Bead autofluor
O=C(CSc1cccc2cccnc12)NCCc1ccc(Cl)cc1	·	77.0*	·	·	·
COc1ccc(-n2c(O)c(/C=N/NS(=O)(=O)c3cc(C)ccc3C)c3ccccc3c2=O)cc1OC	-1.6	·	0.3	-4.6	17279*
COc1ccc2c(c1)CC1(CN2C)C(=O)NC(=O)N(c2ccc(F)cc2)C1=O (stereo not given)	-0.9	7.7	-0.2	0.3	22766*
COc1ccc(N(CC(=O)N2CCc3ccccc32)S(=O)(=O)c2c(C)n[nH]c2C)cc1	-23.3	-18.1	12.4	?	17257*
CCOc1ccc2nc(N(CCCN3CCOCC3)C(=O)CCCSc3ccccc3)sc2c1	·	-3.0	·	·	·
Cn1nc(CCC(=O)NCc2cccs2)ccc1=O	·	4.0	·	·	·
CC(=O)COC(=O)CCc1nc2ccccc2[nH]c1=O	-7.6	-9.1	-15.9	-1.5	6760
O=[N+]([O-])c1ccc(F)c2ncccc12	·	27.4	·	·	·
CCCCn1c(SCC(N)=O)nnc1-c1ccco1	-1.3	-20.9	-1.2	-0.6	22326*
COc1ccc(CCC(=O)N2CCC(Oc3nc4c(Cl)cccc4s3)CC2)cc1	·	-1.0	·	·	·
O=C1CCCN1CN(C(=O)c1ccccc1)c1ccc(F)cc1	·	-5.0	·	·	·
CCOC(=O)CSc1nc2c(c(=O)[nH]c(=O)n2C)n1C/C=C(/C)Cl	-3.1	-17.2	0.5	?	24116*
